# Screening data deposited in PubChem by National Center for Advancing Translational Sciences (NCATS).
# Pf Dd2 inh – Plasmodium falciparum Dd2 growth inhibition; P. falciparum Dd2 growth, SYBR Green, 72 h; Potency, µM (series often up to 28.9 µM), most hits filed as inhibitors; 4.3% of 120,000 active; AID 1347417; active means well fitted inhibition curve with a large enough effect; further: nearly all actives have a fitted effect of over 65% in size
#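 Readout: SYBR Green fluorescence, 485 nm excitation, 535 nm emission, after ~16 h lysis at 37C. Before that, Dd2-infected red cells (2.5% hematocrit) grew 72 h with compound, 29 uM top final concentration.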
# Numbers stand for hits; . = inactive; [ ] = remark or other dose. This is one part of a sample in which hits are shown more often than they occur.
SMILES,Pf Dd2 inh
Cc1cc(C)n2nc(C(=O)N[C@H](c3ccccn3)C3CC(O)C3)nc2n1 (stereo partly drawn),.
COc1ccc(C2Cn3nnc(C(=O)N4CCC(C(=O)NC(C)C)CC4)c3CO2)cc1 (stereo not drawn),.
CC(C)(C)c1ccc2c(c1)C(C[C@H]1CN(S(C)(=O)=O)CC[C@H]1CC(=O)O)=NCC2,.
OC[C@@H]1CN(Cc2ccco2)C[C@H]1c1ccccn1,.
CCN1CC(C(=O)NCc2cccc(OCc3ccccc3)c2)CC1=O (stereo not drawn),.
OC1(CN2CCN(c3cccc(C(F)(F)F)c3)CC2)CNCCOC1 (stereo not drawn),.
CC(C)CN1C(=O)c2cccn2CC1C(=O)NCCCN1CCCC1=O (stereo not drawn),.
CN(Cc1ccc(-c2ccccc2)cc1)C(=O)c1cccc(Cl)c1,.
Cn1cccc1C(=O)N1CCCC(n2cc(-c3nc(C4CC4)no3)nn2)C1 (stereo not drawn),.
COc1ccccc1CNC(=O)Cn1c(=O)ccc2cc(S(=O)(=O)N3CCC(C)CC3)ccc21,.
Cc1nc2cccnc2n1CC1CCCN(S(=O)(=O)c2ccc3c(c2)CCC3)C1 (stereo not drawn),.
O=C1c2c(nc(COc3ccccc3)n2Cc2ccccc2)NCCN1Cc1ccccc1,.
Cc1ccc(-n2nc(C)c3c(C(=O)O)cc(C)nc32)cc1,.
COc1ccccc1CC(=O)N1CCCc2ncc(C(=O)Nc3cccc(Cl)c3)cc21,2.51µM
Cc1cc(Nc2ccccc2Cl)n2nc(-c3ccco3)nc2n1,.
CN(C)C(=O)N1CCC2(CC1)CN(C(=O)CCCN)Cc1ccccc1O2,.
COc1ccc(CC(=O)Nc2sc3c(c2C(=O)Nc2ccc(C)cc2)CCCCC3)cc1,.
CCOc1ccc(CC(=O)N2CCC(Cc3nc(-c4ccc(OC)cc4)no3)CC2)cc1,8.91µM
Fc1ccc(-c2nc(Nc3cccc(C(F)(F)F)c3)nc3c2COc2ccccc2-3)cc1,10µM
CCCN(CC1CCOC1)S(=O)(=O)c1ccc2c(c1)CCC2 (stereo not drawn),.[5.79 µM]
C[S+](=O)([O-])c1ccc(-c2nc(C(=O)NCc3ccc(F)cc3)n3ccccc23)cc1,11µM
CN1CCC(Oc2ccc(NC(=O)C3(c4ccccc4)CC3)cn2)CC1,.
CC(=O)N1CC(n2cc(C(=O)NCC3CC3)nn2)C1,.
O=C(c1cc2ccc3cccnc3c2[nH]1)N1CCN(c2cccc(C(F)(F)F)c2)CC1,.
COc1ccc(NC(=O)c2c(NC(=O)C(F)(F)F)sc3c2CCCCC3)cc1,3.2µM
SMILES,Pf Dd2 inh
O=C(NCCc1nc2ccccc2n1Cc1ccc(Cl)cc1Cl)c1ccco1,11µM
O=C(Cn1nc2c(cc1=O)CCCC2)Nc1nc2ccccc2s1,.
O=C(Cn1c(=O)n(Cc2ccc(C(=O)NCc3ccc4c(c3)OCO4)cc2)c(=O)c2ccccc21)Nc1ccccc1F,.
COc1cc(CN2CCN(c3ccc(C#N)cn3)CC2CCO)cc(OC)c1 (stereo not drawn),.
COc1cccc(CN2CCc3c(cc(C(=O)N4CCOCC4)n3C)C2)c1,.
COc1ccc(Cl)cc1NC(=O)N1CCC2(CC1)Oc1ccccc1C(=O)N2Cc1ccc(F)cc1,13µM
O=C(CSc1nc2ccccc2n1Cc1ccccc1F)NCc1ccccc1,.
COc1ccc(NC(=O)Cn2cccc2-c2nc(-c3ccccc3)no2)cc1,3.2µM
CCCN(CC1CCOC1)C(=O)c1ccc(F)cc1F (stereo not drawn),.[5.79 µM]
COCCC1(NC(=O)C2CC2)CCN(C(=O)C2(c3ccccc3)CC2)CC1,.
CC(C)C[C@@H]1N[C@H](C(=O)NCc2ccco2)Cc2cn(Cc3nccn3C)c3cccc1c23,.
O=C(NC1CCCCC1)C1CN(C(=O)c2ccc(Cl)s2)CC12CCOCC2 (stereo not drawn),.
COc1ccc(C2(c3nc(C4CC(=O)N(C5CCCCC5)C4)no3)CC2)cc1 (stereo not drawn),11.2µM
CSc1ccc(CN2C(=O)C3(CCOCC3)CC2c2nnnn2C(C)(C)C)cc1 (stereo not drawn),.
Cc1ccc(C)c(N2CCN(CCCNC(=O)Cn3c(-c4cccs4)cc4ccccc43)CC2)c1,7.9µM
O=C(NCCc1ccncc1)C1CN(C(=O)Cc2ccc(F)cc2)CC12CCOCC2 (stereo not drawn),.
O=C(NC1CCCCC1)O[C@@H]1CO[C@H]2[C@@H]1OC[C@@H]2n1nnnc1SCc1ccco1,.
CCN1CCN(CCCNC(=O)C2Cn3cccc3C(=O)N2C)CC1 (stereo not drawn),.
CNC(=O)N1C[C@@H](CN(C)C)[C@H](NS(=O)(=O)c2ccc(F)cc2F)C1,.
Cc1ccccc1-n1c(SCc2ccc(Cl)cc2)nc2[nH]ncc2c1=O,10µM
COc1ccc(CC(=O)N2CC[C@H]3CC(=O)N(CCc4cccc(OC)c4OC)CC[C@H]3C2)cc1,.
CN(C1CCOCC1)C1CCN(C(=O)c2ccnn2C)CC1,.
CC(C)N1C(=O)C2(CCCC2)C1C(=O)N1CCCC1 (stereo not drawn),.
CC(C)C(=O)N1CCCCCNC(=O)[C@@H]2CCCC[C@@H]21,.
COc1ccccc1CN1CCC2(CC1)OC(=O)N(Cc1ccccc1F)C2(C)c1ccccc1 (stereo not drawn),4µM
SMILES,Pf Dd2 inh
Cn1ncc2c(C(=O)NCCc3ccc(Cl)cc3)cc(-c3ccc([S+](C)(=O)[O-])cc3)nc21,.
O=C1CCN(C(=O)C2CCN(C(=O)COc3ccc(F)cc3)CC2)CCCCCCN1,.
CN(Cc1ccccc1)C(=O)[C@H]1CCC[C@H]1NC(=O)c1ccncc1,.
CNC(=O)[C@@H](c1ccccc1F)N1CCC[C@H]1C(=O)NCC(C)C,.
Cc1nc2scc(CC(=O)NCc3ccco3)n2c(=O)c1-c1cc(C)n(-c2ccccc2F)n1,.
COc1ccc(C2Nc3ccccc3-c3cc(C)nn32)c(OC)c1 (stereo not drawn),.
O=C(NC[C@H]1O[C@@H](CO)[C@@H](O)[C@H]1N1CCOCC1)c1cccc(F)c1,.
COc1cccc(CNC(=O)C2=C(C)C(=O)OC23CCCCCC3)c1,.
Cn1cc([C@@H](NC(=O)c2ccccc2N2CCCC2)C2CC(O)C2)cn1 (stereo partly drawn),.
COc1ccccc1CNc1nc2ccccc2c2nc(-c3cccc(C)c3)nn12,.
Cc1cc(C)c(Cn2c3ccccc3c3cnn(CC(=O)NC4CCCCCC4)c(=O)c32)c(C)c1,.
O=C([C@@H]1Cc2nc[nH]c2CN1Cc1ccc(Cl)cc1)N1CCOCC1,.
CCn1nc(C)c(-c2cc(C(=O)NCC34CCC=C3N(C)C(=O)CC4)no2)c1C (stereo not drawn),.
CCN(CC)Cc1ccc2c(c1)CN(C(=O)c1ccsc1)CCO2,.
COC(=O)c1cccc(NC(=S)N[C@H]2CO[C@H]3[C@@H]2OC[C@@H]3n2nnnc2-c2cccc(OC)c2)c1,.
O=C1Nc2ccc(-c3cccc(C(F)(F)F)c3)cc2C(=O)N2CCN(C(=O)[C@@H]3CSCN3)C[C@H]12,.
O=C(N[C@H]1CO[C@H]2[C@@H]1OC[C@@H]2n1nnnc1Oc1ccc(-n2ccnc2)cc1)c1ccc(C(F)(F)F)cc1,.
Cc1cccc(NC(=O)Cc2csc(COc3cccc(C)c3)n2)c1,.
Cc1cccn2c(=O)c(C(=O)NCCc3ccc(Cl)cc3)cnc12,.
Cc1noc(C)c1-c1cc2cc(CN(C)C)oc2c(Nc2ccncn2)n1,.
COC[C@]1(O)CCN(C(=O)C2CCN(CC(N)=O)CC2)CC1(C)C,.
COCC[C@]1(O)CCN(C(=O)c2csc(CN(C)C)n2)C[C@H]1C,.
